From patent US20140271602, “NUCLEOTIDE-SPECIFIC RECOGNITION SEQUENCES FOR DESIGNER TAL EFFECTORS” (THE BROAD INSTITUTE INC., published 2014)

Target: T1, TALE1-HN (CACNA1C site 1 activator) (Xanthomonas (engineered), UniProt P14727 SEQ:1-983)
T1 chain: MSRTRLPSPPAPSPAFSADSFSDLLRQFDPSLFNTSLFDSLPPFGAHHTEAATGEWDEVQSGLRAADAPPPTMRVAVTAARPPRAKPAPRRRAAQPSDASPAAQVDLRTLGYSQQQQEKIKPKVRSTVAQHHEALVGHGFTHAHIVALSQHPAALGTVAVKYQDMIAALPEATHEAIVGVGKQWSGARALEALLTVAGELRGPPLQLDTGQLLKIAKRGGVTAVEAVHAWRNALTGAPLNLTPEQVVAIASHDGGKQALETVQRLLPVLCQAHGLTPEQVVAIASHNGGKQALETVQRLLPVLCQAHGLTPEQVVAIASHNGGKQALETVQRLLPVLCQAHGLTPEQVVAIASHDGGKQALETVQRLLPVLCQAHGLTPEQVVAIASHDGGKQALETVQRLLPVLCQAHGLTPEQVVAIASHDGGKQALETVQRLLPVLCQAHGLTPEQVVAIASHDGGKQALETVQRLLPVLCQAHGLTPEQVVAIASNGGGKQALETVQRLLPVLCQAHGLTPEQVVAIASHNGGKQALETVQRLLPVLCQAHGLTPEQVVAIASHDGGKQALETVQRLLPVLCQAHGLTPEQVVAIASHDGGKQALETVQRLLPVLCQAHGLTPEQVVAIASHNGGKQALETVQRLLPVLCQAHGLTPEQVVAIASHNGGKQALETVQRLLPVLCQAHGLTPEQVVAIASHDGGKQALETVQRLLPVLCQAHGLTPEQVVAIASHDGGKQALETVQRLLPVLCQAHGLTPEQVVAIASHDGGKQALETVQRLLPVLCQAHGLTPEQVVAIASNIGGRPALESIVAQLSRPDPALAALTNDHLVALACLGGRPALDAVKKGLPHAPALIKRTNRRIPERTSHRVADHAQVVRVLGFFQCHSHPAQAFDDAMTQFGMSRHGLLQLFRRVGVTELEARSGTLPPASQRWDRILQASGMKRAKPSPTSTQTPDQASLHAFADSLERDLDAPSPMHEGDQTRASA
Assay: cell_activity; luciferase reporter
Settings: tags: VP64, 2A-GFP; dsDNA, one strand shown
Protocol: TALEs using NN, NK, NH, and HN as the G-targeting RVD were synthesized to target two distinct 18 bp target sites in the human CACNA1C locus. Changes in mRNA are measured using qRT-PCR as described previously. VP64, VP64 transcription activation domain. All results are collected from three independent experiments in HEK 293FT cells. Error bars indicate s.e.m.; n=3. FIG. 19(b) discloses SEQ ID NOS 63 and 62, respectively, in order of appearance.
To determine whether NH and HN are suitable replacements for NN as the G-specific RVD, specificity and activity strength of NN, NK, NH, and HN were directly compared. Two 18 bp targets within the CACNA1C locus in the human genome were chosen and four TALEs for each target were constructed, using NN, NK, NH, or HN as the G-targeting RVD (FIG. 19a). […] For each CACNA1C target site, four luciferase reporters were constructed: wild type genomic target, and wild type target with 2, 4, or all guanines mutated into adenines (FIG. 19a, G-to-A reporters), and compared the activity of each TALE using these reporters (FIG. 19a). […] Thus, focus was placed on the RVDs NN, NK, and NH in subsequent experiments to assess their usefulness in modulating transcription at endogenous human genome targets.

Sequence	binding signal
TCAACCCCTGCCGGCCCA	30.8 % reduction vs wild-type site
